Test results reported in PubChem BioAssay (NCI).
Compounds without any hit were thinned out: in the full panel of roughly 79,000, 15% have a hit. A number with no mark means an inactive call. The source made the active and inactive calls. Rule as the data show it: active = growth inhibition above about 70%; inactive = the rest.

Tests used:
[1] = NCI Yeast Anticancer Drug Screen. Data for the rad50 strain (AID 155);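 also: 0% = growth of vehicle-only cultures of the same strain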; conditions: S. cerevisiae rad50 strain growth inhibition, stronger effect = higher value
Method in brief: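 DNA repair mutant yeast, compound exposure, growth read-out; inhibition is taken relative to vehicle.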

[2] = NCI Yeast Anticancer Drug Screen. Data for the mec2-1 strain (AID 157); conditions: S. cerevisiae mec2-1 strain, stronger effect = higher value
Method in brief: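 Test agents were screened against the mec2-1 yeast strain, with defined DNA repair or cell cycle alteration. Growth was scored as inhibition against vehicle-only controls.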

[3] = NCI Yeast Anticancer Drug Screen. Data for the sgs1 mgt1 strain (AID 161);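 also: 0% = growth of cultures given vehicle only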; conditions: S. cerevisiae sgs1 mgt1 strain, stronger effect = higher value
Method in brief: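 Test agents were incubated with a DNA-repair-mutant yeast strain. Growth was then read and compared against vehicle-treated controls.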

[4] = NCI Yeast Anticancer Drug Screen. Data for the cln2 rad14 strain (AID 165);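 also: 0% = growth equal to vehicle treated cultures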; conditions: S. cerevisiae cln2 rad14 strain, stronger effect = higher value
Method in brief: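 Growth of compound-exposed yeast (cln2 rad14 genotype) measured and expressed as inhibition relative to vehicle.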

[5] = NCI Yeast Anticancer Drug Screen. Data for the bub3 strain (AID 167); conditions: S. cerevisiae bub3 mutant strain, stronger effect = higher value
Method in brief: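 In this screen, a yeast mutant lacking normal mitotic checkpoint function is challenged with compound. Relative growth versus vehicle gives the inhibition value.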

[6] = NCI Yeast Anticancer Drug Screen. Data for the mlh1 rad18 strain (AID 175); conditions: S. cerevisiae mlh1 rad18 strain growth inhibition, stronger effect = higher value
Method in brief: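 In this whole-cell yeast screen, a strain with altered DNA damage repair is challenged with compound, and its growth is measured against matched vehicle-treated controls.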

[7] = at 5.0 µM (retest, dose inferred, filed as 0.5)
[8] = at 50.0 µM (retest, dose inferred, filed as 5.0)

SMILES | growth inhibition [1, 7] [%] | growth inhibition [1, 8] | growth inhibition ([1]; at 50.0 µM) | growth inhibition [2, 7] [%] | growth inhibition [2, 8] | growth inhibition ([2]; at 50.0 µM) | growth inhibition [3, 7] | growth inhibition [3, 8] | growth inhibition ([3]; at 50.0 µM) | growth inhibition [4, 7] [%] | growth inhibition [4, 8] | growth inhibition ([4]; at 50.0 µM) | growth inhibition [5, 7] | growth inhibition [5, 8] | growth inhibition ([5]; at 50.0 µM) | growth inhibition [6, 7] [%] | growth inhibition [6, 8] | growth inhibition ([6]; at 50.0 µM)
Cc1cc(N=Nc2ccncc2C)ccc1N | -69 | 98% (active) | 92.5% (active) | -50 | 87% (active) | 52.5% | -34% | 98% (active) | 75.6% (active) | -45 | 92% (active) | 48.9% | -40% | 98% (active) | 89% (active) | -72 | 96% (active) | 66.7%
Cc1ccc(O)c(Cc2ccc(Cl)cc2)c1 | -146 | 97% (active) | 74.7% (active) | -54 | 99% (active) | 99.8% (active) | -56% | 99% (active) | 64.3% | -80 | 99% (active) | 99.5% (active) | -76% | 98% (active) | 99.6% (active) | -119 | 96% (active) | 99.6% (active)
O=C1Oc2ccccc2C(=O)/C1=C/N1C(=O)/C(=C/c2ccc([N+](=O)[O-])cc2)SC1=S | 2 | 68% | 82.5% (active) | -4 | 82% (active) | 90% (active) | 22% | 93% (active) | 96.7% (active) | 3 | 83% (active) | 92.1% (active) | 7% | 49% | 85% (active) | 11 | 77% (active) | 86.3% (active)
O=C1c2cc([N+](=O)[O-])ccc2-c2cc([N+](=O)[O-])ccc21 | 44 | 32% | 91.2% (active) | 39 | 39% | 92.8% (active) | 73% (active) | 97% (active) | 93.3% (active) | 46 | 99% (active) | 68% | 80% (active) | 97% (active) | 91.2% (active) | 21 | 34% | 74.5% (active)
CN1CCCC1c1cccc(Br)c1 (stereo not given) | -163 | 81% (active) | 59% | -51 | 26% | 17.1% | -65% | 37% | 21.6% | -75 | 50% | -1.05% | -69% | 54% | -8.55% | -125 | 50% | 26.1%
COC1CCCCC1C(=O)C(C#N)C1CCCCC1C1CCCCC1 (stereo not given) | 4 | -2% | 96% (active) | 3 | -6% | 95.5% (active) | 7% | 7% | 97% (active) | -5 | 0% | 98.5% (active) | -3% | -3% | 96.7% (active) | 0 | 3% | 98.3% (active)
O=C1C=CC(=O)c2cc(Sc3ccccc3)c(=O)ccc21 | 16 | 37% | 81.2% (active) | 29 | 38% | 42.2% | 25% | 98% (active) | 71.7% (active) | 33 | 72% (active) | 39.4% | 30% | 98% (active) | 37% | 33 | 37% | 87% (active)
CNC(=O)N(C1=NCC(C)S1)c1ccc(C)c(C)c1 (stereo not given) | -13 | 97% (active) | 63.9% | -21 | 98% (active) | 74.9% (active) | -36% | 95% (active) | 71.8% (active) | -17 | 76% (active) | 57.2% | -22% | 98% (active) | 79.2% (active) | -17 | 89% (active) | 69%
CCOc1ccc2c(c1)nc1cc(Cl)ccc1[n+]2C | 9 | 81% (active) | 85.5% (active) | 12 | 84% (active) | 87.2% (active) | -2% | 82% (active) | 86.5% (active) | 8 | 68% | 75.2% (active) | 26% | 88% (active) | 82.8% (active) | 18 | 81% (active) | 89.7% (active)
Cc1cc(O)cc(C)c1[N+](=O)[O-] | 5 | 25% | 55% | 0 | 24% | 49.8% | -6% | 41% | 79.6% (active) | -1 | 20% | 23.6% | -1% | 36% | 29.3% | 4 | 41% | 63.5%
